According to PubChem BioAssay (NCI):
Compounds without any hit were thinned out: in the full panel of roughly 83,000, 20% have a hit.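 Activity criterion: percent growth below 10, measured after cells in 96-well plates were exposed to a single compound concentration for 48 hours.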 A number with no mark means an inactive call. Active and inactive are the calls of the source.

Columns and labels:
Assay in all cases: NCI-60 one-dose screen, 48 h (100 = growth as untreated, 0 = no growth, -100 = all killed)
Conditions in all cases: 10 µM unless noted
HCT-15 colon = system: HCT-15 colon
HT29 colon = system: HT29 colon
SNB-75 CNS = system: SNB-75 CNS
SNB-19 CNS = system: SNB-19 CNS
PC-3 prostate = system: PC-3 prostate
SK-MEL-5 melanoma = system: SK-MEL-5 melanoma
UACC-62 melanoma = system: UACC-62 melanoma
LOX IMVI melanoma = system: LOX IMVI melanoma
SK-MEL-28 melanoma = system: SK-MEL-28 melanoma
U251 CNS = system: U251 CNS

SMILES | growth (HCT-15 colon) | growth (HT29 colon) | growth (SNB-75 CNS) | growth (SNB-19 CNS) | growth (PC-3 prostate) | growth (SK-MEL-5 melanoma) | growth (UACC-62 melanoma) | growth (LOX IMVI melanoma) | growth (SK-MEL-28 melanoma) | growth (U251 CNS) [%]
COc1c(Br)cc(C(c2cc(Br)c(OC)c(Br)c2)c2ccccc2C(=O)O)cc1Br | 115% | 100% | 76.7% | 95.9% | 89.9% | 100% | 97.9% | 96.6% | 112% | 
CCOC(=O)CNC(=O)C1(NC(=O)CNC(=O)OCc2ccccc2)CCCC1 | 102% | 105% | 83.9% | 102% | 98.7% | 112% | 97% | 95.4% | 107% | 
CC(=O)Nc1ccc(C(=O)COc2ccc(/C=C3\CCc4ccccc4C3=O)cc2)cc1 | 102% | 104% | 116% | 106% | 88.8% | 98% | 99.7% | 99.9% | 122% | 
O=C1/C(=C/c2ccccc2O)C(=S)SN1Cc1ccco1 | 91.6% | 87.6% | 70.2% | 111% | 93.3% | 95.8% | 94.4% | 34.7% | 92% | 
O=C(Nc1nn2c(-c3cc(C(F)(F)F)cc(C(F)(F)F)c3)nnc2s1)C1CCCC1 | 13.6% | -28.7% (active) | 37.9% | 26.6% | 8.85% (active) | -69.6% (active) | 7.5% (active) | 13.1% | 30.4% | 
COc1ccc(CCN2C(=O)CCC3=C2CCCC3=O)cc1OC | 97.6% | 108% | 82.3% | 100% | 96.6% | 99.1% | 105% | 98.8% | 108% | 
Cc1nn(-c2ccccc2)c2nc(N)c(C3=NCCO3)nc12 | 98% | 100% | 73.1% | 100% | 81.4% | 97.4% | 96.5% | 94.7% | 103% | 
Cn1c(N2N=C(c3ccc(Cl)cc3)CC2c2ccccc2)nc(-c2ccccc2)c(C#N)c1=O (stereo unspecified) | 80% | 79.3% | 91.4% | 88.8% | 49.7% | 54.7% | 58.9% | 70.9% | 94.5% | 
Cc1ccc(-c2c3c(N)c4c(nc3nc3c2c(C)nn3-c2ccccc2)CCC4)cc1 | 15% | 3.96% (active) | 105% | 99.4% | 91.1% | 90.4% | 99.8% | -31% (active) | 70.2% | 
COc1cccc(CCN2C(=O)CCC3=C2CCC3=O)c1 | 108% | 106% | 84.4% | 102% | 93.5% | 98.2% | 97.8% | 97.9% |  | 
COc1cccc(/C=C2\Cc3ccccc3C2=O)c1 | 100% | 100% | 104% | 94.2% | 87.5% | 100% | 98.9% | 99.5% | 113% | 
O=C1/C(=C/c2cccc(Cl)c2)CCc2ccccc21 | 93.7% | 91.2% | 72.5% | 87.1% | 89.7% | 101% | 97.7% | 90.9% | 106% | 
Cc1ccc(C(NC(=O)c2ccccc2)c2ccc3cccnc3c2O)cc1 (stereo unspecified) | 28.9% | 22.2% | 33.3% | 19.9% | 26.1% | -42.3% (active) | -8.42% (active) | 11.1% | 30.8% | 
CC(=O)/C(=C/c1ccc(Cl)cc1)C(=O)c1ccccc1 | 79.3% | 78.9% | 81.6% | 91.1% | 68.5% | 94.2% | 82.1% | -43.9% (active) | 95.5% | 
C=C1CCC2C3(C)COC(c4ccccc4)OC3CCC2(C)C1C/C=C1/C(=O)OCC1OC(C)=O (stereo unspecified) | 79.1% | 65.7% | 75.3% | 95.6% | 78.5% | 60.7% | 90.2% | 12.3% | 118% | 
COc1cc2c(cc1OC)C(CC1(O)CCCCC1)N(S(=O)(=O)c1ccc(C)cc1)CC2 (stereo unspecified) | 22.7% [100 µM] | 21.1% [100 µM] | 40.8% [100 µM] | 48.9% [100 µM] | 2.56% [100 µM] (active) | 18.7% [100 µM] | 27.4% [100 µM] | 29.3% [100 µM] | 55% [100 µM] | 
COc1ccc([N+](=O)[O-])c(S(=O)(=O)c2ccc(Cl)cc2)n1 | 27.2% | 73.7% | 78% | 92% | 92.3% | 91.6% | 89.1% | 10.7% |  | 
COc1cc(/C=C\C(C)=N\Nc2ccccc2)ccc1O | 75.4% | 108% | 98.7% | 103% | 67.2% | 95% | 69.8% | 73.1% | 120% | 
COc1ccc(OC)c2c1CCC1(C2)NC(=O)NC1=O (stereo unspecified) | 93.6% | 104% | 86.2% | 98.8% | 94.8% | 101% | 103% | 100% | 106% | 
CO[C@H]1/C=C/O[C@@]2(C)Oc3c(C)c(O)c4c(O)c(c(/C=N/N5C(C)CN(Cc6ccc(C#N)cc6)CC5C)c(O)c4c3C2=O)NC(=O)/C(C)=C\C=C\[C@H](C)[C@H](O)[C@@H](C)[C@@H](O)[C@@H](C)[C@H](OC(C)=O)[C@@H]1C (stereo partly specified) | 25% | 26.4% | 56.7% |  | 13.1% | 5.17% (active) | 3.13% (active) | 52.5% | 46.3% | 34.9
COc1cc(-c2nc3nc4sc(C)c(C)c4c(=O)n3[nH]2)cc(OC)c1OC | 73.5% | 82.3% | 80.1% | 92.9% | 85.1% | 55.3% | 61.5% | 81.7% | 87.6% | 
Oc1c(N=Nc2nn[nH]n2)ccc2ccccc12 | 68.2% | 81.8% | 143% | 92.6% | 67.6% |  | 77% | 78% | 94.6% | 
NC(=O)NC1(C(=O)O)CCCC1 | 99.9% | 108% | 100% | 113% | 100% | 111% | 115% | 103% | 122% | 
CC(C)=CCNc1ncnc2c1ncn2C1OC(COP(=O)(O)O)C(O)C1O (stereo unspecified) | 31.6% | 31.6% | 65.2% | 89.5% | 12% | 81.1% | 69.6% | -61.3% (active) | 85.7% | 
N#Cc1c(-c2ccccc2)cc(-c2ccccc2)n(CC(=O)O)c1=O | 32.6% | 24.2% |  | 58.3% | 70.4% | 40.6% | 28.6% | 52.5% |  | 47.5
CCN1CC2=C(Nc3nc(SC)[nH]c(=O)c3C2c2cc(OC)c(OC)c(OC)c2)/C(=C/c2cc(OC)c(OC)c(OC)c2)C1 (stereo unspecified) | 104% | 99.1% |  | 91.6% | 92.2% | 88.6% | 90.1% | 91.1% | 104% | 83.8
C/C(=C\CCc1ccsc1)CC/C=C(\C)CCCN1CCSCC1 | 82.5% | 88.1% | 101% | 96.1% | 80.4% | 77.2% | 77% |  | 94.6% | 
Cn1ccnc1C(=O)/C=C/c1ccc(C(=O)Nc2nc3ccccc3[nH]2)cc1 | 24.3% | 8.78% (active) | -17% (active) | 41.1% | 38.1% | 83.1% | 74.7% | 11.5% | 89.7% | 
CCCCCCCCCCCCC1CCCC(C)C1 (stereo unspecified) | 97.5% | 101% | 64.8% | 104% | 88.8% | 101% | 102% | 99.7% | 88.9% | 
